Data as given in PubChem BioAssay AID504683 (Southern Research Specialized Biocontainment Screening …, 2011).
Entries with a potency or affinity are not part of this list. Unmarked numbers belong to inactive results. How the calls were made is not given here.

experiment: cytotoxicity control, cell-based, set 2 (AID 504683); conditions: THP-1 human monocytes; series mostly up to 100 µM; viability: at the top concentration

Row | SMILES | viability [%]
1 | COC(=O)C1CC(=O)N(c2ccc(OCc3ccccc3Cl)cc2)C1 (stereo not drawn) | 95.3
2 | O=c1[nH]c(=S)[nH]c2ccccc12 | 105
3 | O=C(CSc1nc2ccccc2c(=O)[nH]1)NCc1ccc(Cl)cc1 | 89.6
4 | O=C(CSc1ccccn1)NC1CCCCC1 | 106
5 | O=C(CSc1nc2ccccc2c(=O)[nH]1)NC1CCCCC1 | 106
6 | COc1cc(NC(=O)C/C(C)=N/NC(=O)c2ccccn2)c(OC)cc1Cl | 99.3
7 | Cc1ccc(NC(=O)COC(=O)CCc2c[nH]c3ccccc23)cc1[N+](=O)[O-] | 104
8 | O=C(CSc1ncccn1)NC1CCCCC1 | 110
9 | CCSc1nc(C)c(C)c(=O)[nH]1 | 100
10 | Cc1[nH]c(=S)[nH]c(=O)c1C | 101
11 | CCOC1OC(=O)C(Cl)=C1Nc1ccccc1C (stereo not drawn) | 91.5
12 | CC1CCN(C(=O)C2CCN(c3nnc(-n4cccc4)s3)CC2)CC1 | 90.2
13 | COC(=O)C(C)Oc1ccc(-c2nccc(-c3ccccn3)n2)cc1 (stereo not drawn) | 83.3
14 | O=C(CSc1nccc(=O)[nH]1)Nc1ccc(Oc2ccccc2)cc1 | 94.9
15 | Cc1cc(=O)[nH]c(=S)[nH]1 | 114
16 | COC(=O)c1ccc(CNc2c(N3CCCC3)c(=O)c2=O)cc1 | 100
17 | Cc1nc(SCC(N)=O)[nH]c(=O)c1C | 102

Row | SMILES | viability [%]
18 | Cc1nc(SCc2ccccc2Cl)[nH]c(=O)c1C | 97.9
19 | O=C(CSc1nccc(=O)[nH]1)Nc1ccc(N2CCOCC2)cc1 | 103
20 | Cc1c[nH]c(=S)[nH]c1=O | 113
21 | COC(=O)CCc1nc2c(C#N)c(-c3ccc(Cl)cc3)ccn2n1 | 97.2
22 | Cc1nc(SCC(=O)N(C)c2ccccc2)[nH]c(=O)c1C | 90
23 | CC(=NCc1ccc2c(c1)OCO2)C1=C(O)c2ccccc2C1=O | 96.5
24 | Cc1ccc(NC(=O)C2C3/C=C\CCCCC32)cc1C (stereo not drawn) | 93
25 | CCSc1nc2ccccc2c(=O)[nH]1 | 90.2
26 | O=C(/C=C\c1cccs1)N1CCN(Cc2ccc3c(c2)OCO3)CC1 | 87.9
27 | CCOC(=O)CSc1nc(C)c(C)c(=O)[nH]1 | 101
28 | O=C(CSc1nc(O)cc(=O)[nH]1)Nc1ccccc1 | 103
29 | CCc1ccc(/C=C2/C(=O)N(C)C(=S)N2CC(=O)OC)s1 | 82.8
30 | COC(=O)C(C)Oc1ccc(Cc2ncc(C(F)(F)F)cc2Cl)cc1 (stereo not drawn) | 102
31 | Cc1cc(=O)[nH]c(SCC(=O)Nc2ccccc2)n1 | 90.5
32 | Cc1nc(SCC(=O)NC2CCCCC2)[nH]c(=O)c1C | 113
33 | CCOC(=O)COc1ccc(/C=C2\NC(=S)N(CC)C2=O)cc1 | 83.1
